Screening results from PubChem BioAssay.
BJeLR lethal = BJeLR cell viability loss. BJeLR (HRASV12) viability, CellTiter-Glo ATP luminescence, 48 h. inhibition, % (no concentration beside the values). 0.17% of 300,000 active. AID 1554; in the data active = inhibition above about 50%
Sa ugtP lethal = growth inhibition of S. aureus ugtP deletion strain; S. aureus RN4220 ugtP deletion, OD600 growth, 16 h; growth inhibition, % (test concentration not listed); 0.54% of 330,000 active; AID 1259309; in the data active = growth inhibition above about 68%
DUSP3 inh = DUSP3 (human) phosphatase inhibition. recombinant VHR phosphatase, pNPP absorbance. inhibition, % at 13.3 µM. 0.52% of 290,000 active; in the data active = inhibition above about 50%
Target sequence (P51452 whole entry, looked up): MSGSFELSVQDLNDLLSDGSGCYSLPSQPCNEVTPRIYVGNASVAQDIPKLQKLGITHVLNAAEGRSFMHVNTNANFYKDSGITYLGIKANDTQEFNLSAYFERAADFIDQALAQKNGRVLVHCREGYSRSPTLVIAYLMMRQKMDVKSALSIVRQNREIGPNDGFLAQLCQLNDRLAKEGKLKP
PrPC surface inh = cell surface PrPC inhibition, primary TR-FRET screen; P04156; TR-FRET read-out; inhibition, % at 13.8 µM; 0.43% of 370,000 active; AID 720596; in the data active = inhibition above about 24%
3CLpro inhibitor = SARS-CoV 3CLpro protease inhibition; 0.14% of 290,000 active; P0C6X7; inhibition, % at 6 µM; recombinant SARS-CoV 3CLpro, quenched FRET peptide cleavage; in the data active = inhibition above about 12%
RN4220 kill = kills Staphylococcus aureus RN4220 | inhibition, % (test concentration not listed) | S. aureus RN4220 growth, OD600, 16 h | AID 1259311 | 0.33% of 330,000 active; in the data active = inhibition above about 85%
Large screens that a line does not name were inactive. In the library only some 1.4% were active in any assay of this set; here they are far more common.

O=C(NC(NNc1ccc([N+](=O)[O-])cc1)(C(F)(F)F)C(F)(F)F)c1ccccc1Cl	none
Oc1ccc(N2CCN(CC(O)c3ccccc3)CC2)cc1 (centres undefined)	DUSP3 inh 50
CC(Cc1ccccn1)NC(=O)c1ccc(OC2CCN(CCc3ccccc3)CC2)cc1 (centres undefined)	none
COC(=O)c1ccc(-n2c(C)ccc2-c2ccccc2)cc1	Sa ugtP lethal 97.1
CCOc1ccccc1CN1CCNC(=O)C1CC(=O)NCCCn1cccn1 (centres undefined)	DUSP3 inh 51
Cc1ccc(C(=O)Nc2ncc([N+](=O)[O-])s2)cc1	Sa ugtP lethal 92.2, RN4220 kill 93.2
CC(NC(=O)c1nc[nH]c1C(=O)NCCCCCN)C(=O)OCc1ccccc1 (centres undefined)	none (no result: BJeLR lethal, DUSP3 inh, PrPC surface inh, 3CLpro inhibitor)
CC(=O)c1ccc(C(=O)Nc2nnc(-c3ccc(Cl)cc3)o2)cc1	Sa ugtP lethal 99, RN4220 kill 98 (no result: 3CLpro inhibitor)
CCCC(=O)NC(c1ccccc1OC)c1ccc2cccnc2c1O (centres undefined)	none (no result: PrPC surface inh)
CC[C@@]1(O)C(=O)OCc2c1cc1n(c2=O)Cc2cc3c(CN(C)C)c(O)ccc3nc2-1	BJeLR lethal 85 (no result: DUSP3 inh, 3CLpro inhibitor)
CC1CN(C(C)CO)C(=O)c2cccc(NC(=O)c3ccncc3)c2OC1CN(C)C(=O)NC1CCCCC1 (centres undefined)	none (no result: BJeLR lethal, DUSP3 inh, PrPC surface inh, 3CLpro inhibitor)
N=C1SC(c2ccccc2)C(=O)N1c1ncc(Cc2ccccc2Cl)s1 (centres undefined)	Sa ugtP lethal 90
O=C(/C=C/c1ccco1)NC(=S)Nc1cccc(-c2nc3ccccc3o2)c1	Sa ugtP lethal 98
COC(=O)C1=C(C(=O)OC)C2Nc3ccccc3[C@@]23CC(C(=O)OC)N(C(=O)c2ccc(Br)cc2)C3=N1 (some centres undefined)	none (no result: BJeLR lethal, DUSP3 inh, PrPC surface inh, 3CLpro inhibitor)
Cc1onc(-c2ccccc2)c1C(=O)Nc1ncc([N+](=O)[O-])s1	Sa ugtP lethal 82.4
CCOC(=O)[C@]12Cc3cc(OC)ccc3C1N(Cc1ccccc1)C(=O)c1cc(F)c(F)cc12 (some centres undefined)	none (no result: BJeLR lethal, DUSP3 inh, PrPC surface inh, 3CLpro inhibitor)
CNC(=O)c1c(NC(=O)C2=COCCO2)sc2c1CCN(C(=O)OC)C2	Sa ugtP lethal 97, RN4220 kill 94 (no result: DUSP3 inh, 3CLpro inhibitor)
CCC(=O)N1CCN(c2cc3c(cc2F)c(=O)c(C(=O)O)cn3CC)CC1	none (no result: DUSP3 inh, 3CLpro inhibitor)
Cc1cc(C)cc(NC(=O)/C=C/c2ccc([N+](=O)[O-])s2)c1	none
Cc1cccc(C(=O)c2cnc3ccccc3c2-c2ccccc2)c1	Sa ugtP lethal 88
CC(=O)Nc1c2c(nn1-c1ccccc1C)CSC2	DUSP3 inh 57.5
Cc1nc2nc(SCC(=O)NCc3ccco3)nn2c(C)c1Cc1c(F)cccc1Cl	DUSP3 inh 51.0
O=C1C=C(c2cccc(OCc3ccccc3)c2)CC(c2ccc3c(c2)OCO3)C1 (centres undefined)	none (no result: BJeLR lethal, DUSP3 inh, PrPC surface inh, 3CLpro inhibitor)
CCn1c(=N)n(CC(=O)c2ccc(Br)s2)c2ccccc21	none
COC(=O)C1=C(c2ccc(OC(F)(F)F)cc2)CC2CCC1N2C(=O)NCCOc1ccccc1Cl (centres undefined)	none (no result: BJeLR lethal, DUSP3 inh, PrPC surface inh, 3CLpro inhibitor)
O=C1N=C(N2CCCC2)SC1=Cc1cccc(Br)c1	none (no result: BJeLR lethal, DUSP3 inh, PrPC surface inh, 3CLpro inhibitor)
CCOC(=S)SCC(=O)Nc1nc(-c2ccc(Br)cc2)cs1	Sa ugtP lethal 98.9
Cc1ccccc1CN1CC2CC(c3cn[nH]c3-c3ccc(F)cc3)N3CCC[C@@]23C1=O (some centres undefined)	none (no result: BJeLR lethal, DUSP3 inh, PrPC surface inh, 3CLpro inhibitor)
COc1ccccc1NC(=O)C(C#N)=Cc1c(C)nn(-c2ccc(F)cc2)c1Cl	none (no result: BJeLR lethal, DUSP3 inh, PrPC surface inh, 3CLpro inhibitor)
C=CCSc1nc2c(c(C3CC=CCC3)c1C#N)CCC2 (centres undefined)	Sa ugtP lethal 97.2
CCC1Sc2ccc(S(=O)(=O)Nc3ccc(OC)c(OC)c3)cc2NC1=O (centres undefined)	none
CC(=NN=C1NC(=O)C(CC(=O)NCc2ccccc2)S1)C(C)C (centres undefined)	none (no result: BJeLR lethal, DUSP3 inh, PrPC surface inh, 3CLpro inhibitor)
COc1ccc(CCN(C)Cc2c(O)ccc3ccccc23)cc1OC	DUSP3 inh 58
Cc1cc(NCCCn2ccnc2)n2ncc(-c3ccc(Cl)cc3)c2n1	Sa ugtP lethal 91
O=C(NN=Cc1ccc([N+](=O)[O-])o1)c1cn2ccc3ccccc3c2n1	Sa ugtP lethal 100 (no result: BJeLR lethal, DUSP3 inh, PrPC surface inh, 3CLpro inhibitor)
O=C(C1=C(O)C(=O)N(CCN2CCOCC2)C1c1cccc(O)c1)c1cc2ccccc2o1 (centres undefined)	none
CC(NC(=O)c1[nH]cnc1C(=O)Nc1ccccc1)C(=O)OC(C)(C)C (centres undefined)	none (no result: BJeLR lethal, DUSP3 inh, PrPC surface inh, 3CLpro inhibitor)
Cc1nn(-c2ccccc2)c(Cl)c1CN(C(=O)CCl)c1ccc(Cl)cc1	BJeLR lethal 133.1
O=S(=O)(Nc1cccc(-c2nc3cccnc3s2)c1)c1ccc2c(c1)CCCC2	Sa ugtP lethal 92.9
COC(=O)c1c(-c2ccc(OC)cc2)sc2ccc(OC)cc12	Sa ugtP lethal 91 (no result: BJeLR lethal, DUSP3 inh, 3CLpro inhibitor)
C=CCn1c(C)c(C(=O)OCC)c2cc(O)c3ccccc3c21	none
CC(C)(C)c1nnc(N/N=C/c2ccccc2O)n(N)c1=O	BJeLR lethal 62 (no result: Sa ugtP lethal, RN4220 kill)
O=S1(=O)Nc2c(ccc3cccnc23)-c2ccccc21	Sa ugtP lethal 98, RN4220 kill 98 (no result: PrPC surface inh)
CC(C)(C)c1cc(NCCCn2ccnc2)n2ncc(-c3ccccc3)c2n1	Sa ugtP lethal 85
Cc1ccc(C=C2C(=O)NC(=O)N(CCc3ccc(F)cc3)C2=O)o1	none (no result: BJeLR lethal, DUSP3 inh, PrPC surface inh, 3CLpro inhibitor)
CCC1Sc2ccc(S(=O)(=O)Nc3ccc(OC)cc3)cc2NC1=O (centres undefined)	Sa ugtP lethal 93, RN4220 kill 96
Cc1cc(NC(=O)CSc2cc(C)c3ccccc3n2)no1	none (no result: BJeLR lethal, DUSP3 inh, 3CLpro inhibitor)
O=C(/C=C/c1cccs1)NC(=S)Nc1ccccc1	Sa ugtP lethal active
CC1CC2C3CC(F)C4=CC(=O)C(Cl)=C[C@]4(C)[C@@]3(F)C(O)C[C@]2(C)[C@@]1(O)C(=O)CO (some centres undefined)	none (no result: BJeLR lethal, DUSP3 inh, PrPC surface inh, 3CLpro inhibitor)
CCn1cc(CNC(=O)c2ccc(C)s2)cn1	DUSP3 inh 57
C=CCCOC1OC(C)C(O)CC1O (centres undefined)	none (no result: BJeLR lethal, DUSP3 inh, PrPC surface inh, 3CLpro inhibitor)
COC(=O)C(NC(=O)NCc1ccccc1Cl)C(C)C (centres undefined)	none (no result: BJeLR lethal, DUSP3 inh, PrPC surface inh, 3CLpro inhibitor)
CCC(=O)Nc1cc2c(C)cc(=O)oc2cc1C	DUSP3 inh 55.6
C[C@@]12C(=O)OC(=O)[C@]1(C)C1CCC2O1	PrPC surface inh 41 (no result: BJeLR lethal, Sa ugtP lethal, DUSP3 inh, 3CLpro inhibitor, RN4220 kill)
O=[N+]([O-])c1ccc(C(O)CN2CCN(c3ccccc3)CC2)cc1 (centres undefined)	none
CCCCc1cc(=O)oc2c(CN(CC)CC)c(O)c(Cl)cc12	DUSP3 inh 52
CCCCNC(=S)NNc1c(Cl)cc(Cl)cc1Cl	DUSP3 inh 51
CCCCCCC(=O)Nc1cc2c(C)cc(=O)oc2cc1C	none
CC(=O)N(Cc1c(C)nn(-c2ccccc2)c1Cl)c1ccc(Cl)cc1	none
